Experimental findings from PubChem BioAssay AID1210 (NMMLSC, 2008) are described below.

Active and inactive are the calls of the source.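 The calls were made as follows: active = blocks over 70% of labeled estradiol binding at 10 µM, or over a set limit at 100 nM; inactive = the rest.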

For the assay, the target named is Estrogen receptor beta (Homo sapiens) (UniProt Q92731). The experiment in a line: ERbeta ligand binders by competition, primary screen, cell-based, Cos7 ERbeta-GFP, flow cytometry (AID 1210).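 Also: 0% = DMSO vehicle wells and 100% = complete loss of labeled estradiol signal.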 The following applies: fluorescent estrogen binding, stronger effect = higher value. Background: In flow cytometry, cells or beads pass a laser one at a time.
[1] abbreviates: ligand binding inhibition, at 0.1 µM.

Chain of Estrogen receptor beta (Homo sapiens) (Q92731 whole entry, looked up): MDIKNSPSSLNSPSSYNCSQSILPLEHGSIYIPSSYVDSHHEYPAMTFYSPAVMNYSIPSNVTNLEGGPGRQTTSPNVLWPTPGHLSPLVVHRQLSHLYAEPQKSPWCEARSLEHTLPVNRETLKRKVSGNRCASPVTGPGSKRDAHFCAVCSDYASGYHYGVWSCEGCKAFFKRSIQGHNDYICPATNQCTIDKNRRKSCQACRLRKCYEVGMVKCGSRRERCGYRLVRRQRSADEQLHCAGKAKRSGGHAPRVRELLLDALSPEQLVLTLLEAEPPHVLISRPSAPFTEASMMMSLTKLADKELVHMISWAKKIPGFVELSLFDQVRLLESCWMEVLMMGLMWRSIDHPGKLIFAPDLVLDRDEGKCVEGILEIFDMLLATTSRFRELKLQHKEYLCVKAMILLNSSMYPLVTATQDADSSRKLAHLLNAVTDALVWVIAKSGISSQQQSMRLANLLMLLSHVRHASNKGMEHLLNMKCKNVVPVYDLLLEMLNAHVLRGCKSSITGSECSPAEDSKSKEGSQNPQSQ

On to `Cc1ccc(/C=c2\sc3nc(-c4ccco4)nn3c2=O)o1`, for which the inhibition (commonly the drop in the measured response relative to a control, in per cent) by setting is: (at 10 µM) 61% (inactive); under setting [1], 27%.

Take `O=C(Nc1cc(C(F)(F)F)ccc1N1CCOCC1)C1Cc2ccccc2CN1C(=O)c1ccco1` (centres undefined): the inhibition is, setting by setting: (at 10 µM) 73% (active); under setting [1], 13%.

Regarding `O=C(Nc1cnn(C23CC4CC(CC(C4)C2)C3)c1)c1cnn2c(C(F)(F)F)cc(-c3ccco3)nc12`, the inhibition runs as follows: (at 10 µM) 26% (inactive); under setting [1], 20%.

Take `O=C(COC(=O)CC1CCCC1)Nc1cc2c(cc1Cl)C(=O)c1ccccc1C2=O`: the inhibition runs as follows: (at 10 µM) 47% (inactive); under setting [1], 15%.

Turning to `O=C(Nc1ccc(-c2nc3ccc(NC(=O)c4cccs4)cc3[nH]2)cc1)c1cccs1`, the inhibition (at 10 µM) is 58% (inactive) and the inhibition under setting [1] came out at 18%.

With `C/C(N)=C(/C#N)C(=O)CSc1nnc(Cc2ccccc2F)n1N`, the inhibition is 22% (inactive) (at 10 µM) and 7% under setting [1].

As to `COc1ccc(CCn2c(SCC(=O)Nc3cc(C)on3)nc3ccsc3c2=O)cc1OC`, the inhibition was 66% (inactive) (at 10 µM) and 18% under setting [1].

As to `C=CCn1c(COc2cccc(C)c2)nnc1SCC(=O)NC(=O)NCc1ccco1`, the inhibition by setting is: (at 10 µM) 31% (inactive); under setting [1], 47%.

For the molecule `O=C(Nc1ccccc1N1CCOCC1)c1cc(-c2ccco2)nc2ccccc12`, the inhibition is, setting by setting: (at 10 µM) 56% (inactive); under setting [1], 28%.

For `Cc1cc(C(=O)CSc2nnc(-c3ccccc3F)o2)c(C)n1Cc1cccs1`, the inhibition reads like this: (at 10 µM) 51% (inactive); under setting [1], 30%.

For `Cc1snc2sc(C(=O)c3ccc(Br)cc3)c(N)c12`, the inhibition is 26% (inactive) (at 10 µM) and 20% under setting [1].

With `CCCOc1ccc(-c2nn(-c3ccccc3)cc2/C=C2\SC(N)=NC2=O)cc1`, the inhibition is 36% (inactive) (at 10 µM) and 19% under setting [1].

As to `O=C(Nc1sc2c(c1C(=O)O)CCC2)c1ccccc1`, the inhibition (at 10 µM) was 46% (inactive) and the inhibition under setting [1] amounted to 35%.

Regarding `CCc1ccc(-c2nn(-c3ccccc3)cc2CSC(=N)N)cc1`, the inhibition runs as follows: (at 10 µM) 76% (active); under setting [1], 71%.

On to `COc1ccc(Cc2nnc(NC(=O)Cc3cccs3)s2)cc1`, for which the inhibition is 17% (inactive) (at 10 µM) and 29% under setting [1].

Regarding `Cn1nc([N+](=O)[O-])c2c(-c3nc4ccccc4s3)c(N)n(C3CCCCC3)c2c1=O`, the inhibition by setting is: (at 10 µM) 18% (inactive); under setting [1], 34%.

As to `Nc1ccc2nc(CN3CCOCC3)[nH]c2c1`, the inhibition (at 10 µM) was 6% (inactive) and the inhibition under setting [1] is 47%.

As to `Cc1cccn2c(=O)c3cc(C(=O)O)n(C)c3nc12`, the inhibition (at 10 µM) was 60% (inactive) and the inhibition under setting [1] is 11%.

For `Nc1ccc(-c2cc(-c3ccc(N)cc3)nc(-c3ccccc3)n2)cc1`, the inhibition runs as follows: (at 10 µM) 43% (inactive); under setting [1], 29%.

For `C[C@]12CC[C@@H]3c4ccc(O[C@@H]5O[C@H](C(=O)O)[C@@H](O)[C@H](O)[C@H]5O)cc4CC[C@H]3[C@@H]1C[C@@H](O)[C@@H]2O`, the inhibition is, setting by setting: (at 10 µM) 52% (inactive); under setting [1], 15%.

Consider `COc1cccc2sc(Nc3nnc(-c4ccc(F)cc4)o3)nc12`, for which the inhibition is, setting by setting: (at 10 µM) 33% (inactive); under setting [1], 17%.

`CCOC(=O)c1ccc(NC(=O)CSc2nc(C)cc(=O)[nH]2)cc1`: the inhibition was 30% (inactive) (at 10 µM) and 2% under setting [1].

With `CCCc1nnc2n1N=C(c1ccc(-c3cc(Cl)ccc3Cl)o1)CS2`, the inhibition (at 10 µM) is 43% (inactive) and the inhibition under setting [1] was 48%.

On to `Cc1nnc(NC(=O)CSc2nc3c(c(=O)n2CCc2ccccc2)SC(C)C3)s1` (centres undefined), for which the inhibition was 45% (inactive) (at 10 µM) and 34% under setting [1].

On to `Cc1ccnc(NS(=O)(=O)c2ccc(NC(=O)Cc3cccs3)cc2)n1`, for which the inhibition (at 10 µM) was 38% (inactive) and the inhibition under setting [1] was 47%.

For the molecule `CC1(C)CCCN(C(=O)c2coc(=O)c(Br)c2)C1`, the inhibition (at 10 µM) is 49% (inactive) and the inhibition under setting [1] amounted to 18%.

Consider `Cc1ccc(Cn2c(NC(=O)c3ccco3)nc3ccccc32)cc1`, for which the inhibition (at 10 µM) was 10% (inactive) and the inhibition under setting [1] was determined as 19%.

Take `CN1C(=O)CC(C(=O)O)SC1=Nc1cc(Cl)c(O)c(Cl)c1` (centres undefined): the inhibition is, setting by setting: (at 10 µM) 48% (inactive); under setting [1], 14%.

As to `CCCCN(CCCC)S(=O)(=O)c1ccc(NC(=O)Cc2cccs2)cc1`, the inhibition is 50% (inactive) (at 10 µM) and 19% under setting [1].

`CC1CCCN(c2nc3c(c(=O)[nH]c(=O)n3C)n2Cc2ccccc2Cl)C1` (centres undefined): the inhibition was 38% (inactive) (at 10 µM) and 32% under setting [1].

As to `Cc1nn2cc(-c3ccc(N)cc3)nc2s1`, the inhibition reads like this: (at 10 µM) 23% (inactive); under setting [1], 15%.

`Cc1ccc(S(=O)(=O)Cc2ccc(C(=O)N3CCN(Cc4ccccc4)CC3)o2)cc1`: the inhibition runs as follows: (at 10 µM) 37% (inactive); under setting [1], 18%.

Take `CCN(CC)c1ccc(-c2nn3c(-c4ccccc4OC)nnc3s2)cc1`: the inhibition (at 10 µM) was 32% (inactive) and the inhibition under setting [1] amounted to 24%.

In the case of `CCNC(=O)c1ccc2c(c1)C1C3CCC(C3)C1C(c1ccccc1)N2` (centres undefined), the inhibition by setting is: (at 10 µM) 29% (inactive); under setting [1], 58%.

Consider `CC(=O)Nc1ccc(N=Cc2nc(-c3ccc(C)cc3)oc2O)cc1`, for which the inhibition (at 10 µM) is 68% (inactive) and the inhibition under setting [1] is 56%.

Consider `COc1cc2c(cc1OC)C(Cc1ccc(O)cc1)N(C)CC2` (centres undefined), for which the inhibition is 56% (inactive) (at 10 µM) and 6% under setting [1].

For `O=C(Nc1cccc(-c2cnc3ccccc3n2)c1)c1cccc(NC(=O)c2ccco2)c1`, the inhibition runs as follows: (at 10 µM) 58% (inactive); under setting [1], 43%.
